Measurements reported in PubChem BioAssay (NCI).
Compounds without any hit were thinned out: in the full panel of roughly 83,000, 20% have a hit.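 How to read the values: 0–100, growth inhibition (40 = 60% inhibited); 0, no net growth; -100 to 0, cell death (-40 = 40% of starting cells died; -100 = all dead).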 Unmarked numbers belong to inactive results. Activity calls are given as the source filed them. The calls were made as follows: active = growth percent below 10; inactive = the rest.

Tests used:
Assay in all cases: NCI-60 one-dose screen, 48 h (100 = growth as untreated, 0 = no growth, -100 = all killed)
Settings in all cases: 10 µM unless noted
HCT-15 colon = tested on: HCT-15 colon
HT29 colon = tested on: HT29 colon
SNB-75 CNS = tested on: SNB-75 CNS
SNB-19 CNS = tested on: SNB-19 CNS
U251 CNS = tested on: U251 CNS
PC-3 prostate = tested on: PC-3 prostate
SK-MEL-5 melanoma = tested on: SK-MEL-5 melanoma
UACC-62 melanoma = tested on: UACC-62 melanoma
LOX IMVI melanoma = tested on: LOX IMVI melanoma
SK-MEL-28 melanoma = tested on: SK-MEL-28 melanoma

Compound | growth (HCT-15 colon) | growth (HT29 colon) | growth (SNB-75 CNS) | growth (SNB-19 CNS) | growth (U251 CNS) | growth (PC-3 prostate) | growth (SK-MEL-5 melanoma) | growth (UACC-62 melanoma) | growth (LOX IMVI melanoma) | growth (SK-MEL-28 melanoma)
CN(C)CCNC(=O)c1ccc(-c2nc3ccc4[nH]ncc4c3c3c2C2CCC3C2)cc1 (stereo not given) | 41.8% | 34.4% | -12.4% (active) | 60.9% | 44.8% | 19.9% | 16.4% | 31.3% | 26.2% | 46.6%
COC(=O)Nc1nc2ccc(S(=O)c3ccccc3)cc2[nH]1 (stereo not given) | 45.6% | 16.9% | 73.2% | 74.9% | 60.2% | 67.4% | 42.5% | 52.4% | 64.8% | 72.8%
COc1ccc(-c2noc(C(=O)O)c2-c2cc(OC)c(OC)c(OC)c2)cc1 | 30.4% | 4.82% (active) | -3.43% (active) | 31.6% | 24.6% | 26.3% | 13% | 24.2% | 35.2% | 65.3%
Cc1cc(S(=O)(=O)/N=C(\N)n2nc(C)c(C)c2C)c(SCc2ccccc2)cc1Cl | 56.6% | 63.7% | 79.4% | 89.9% | 60.8% | 40.2% | 94.7% | 71.1% | 66.9% | 91.4%
CCCC/C=C/[C@@H]1C[C@H]1CCO | 97.7% | 97.2% | 90.3% | 96.3% | 101% | 95.5% | 99.3% | 92.4% | 98.2% | 98.1%
O=C1c2c(c3c4ccccc4[nH]c3c3ccc4ccccc4c23)C(=O)N1CCN1CCOCC1 | 20.6% | 35.6% | 63.7% | 56% | 32.3% | 35.1% | 37.4% | 38.7% | 27.2% | 73.9%
CCCCNC(=O)Oc1ccc(/C(=C(/C)Cc2ccc(OC)cc2)c2ccc(OCCN3CCCC3)cc2)cc1 | 13.5% | -11.3% (active) | 70% | 79.3% | 41.3% | 60.7% | 47% | 45.4% | -66.9% (active) | -0.368% (active)
Fc1cnccc1C1CC(c2ccc(N3CCNCC3)cc2)=NN1 (stereo not given) | 97.6% | 60.2% | 101% | 97.5% | 95.1% | 70.3% | 85.8% | 81.9% | 94.3% | 116%
CCc1ccc(CCCC(=O)O)cc1 | 101% | 101% | 87.9% | 95.7% | 101% | 96.8% | 102% | 96.8% | 99.5% | 108%
CCOc1nc(-c2ccccc2)cc2c(O)c(C(=O)N/N=C/c3ccccc3)[nH]c(=O)c12 | 104% | 105% | 122% | 105% | 106% | 93.5% | 102% | 103% | 109% | 114%
COC1=CC(c2ccc[nH]2)=N/C1=C\c1[nH]c(C)c(CC(=O)OCc2ccccc2)c1CCC(=O)OCc1ccccc1 | -56.7% (active) | 0.828% (active) | -6.6% (active) | 25.5% | -71.4% (active) | -40.3% (active) | -93.8% (active) | -69.7% (active) | -80.7% (active) | -52.4% (active)
COc1ccc(C(=O)/C=C/c2c(C(F)(F)F)nc3ccccn23)cc1OC | -13.6% (active) | 6.89% (active) | -19.9% (active) | 16.5% | 7.17% (active) | 30.6% | 4.43% (active) | 5.04% (active) | -53.1% (active) | 28.2%
